ELG1 repair inh: qHTS screen for small molecules that inhibit ELG1-dependent DNA repair in human embryonic kidney (HEK293T) cells expressing luciferase-tagged ELG1 | AID 504467, 2011 | 2.3% of 330,000 active | HEK293T ELG1-luciferase reporter, luminescence, 16 h; DNA damage induced by 5-fluorouridine | Potency, µM (top dose mostly 46.1 µM), inactives show at the highest dose activity change, negative = inhibition, hits mostly inhibitors; further: on the % scale 0 is the no-effect control and ±100 the full control effect; nearly all actives have a fitted effect of over 55% in size
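Luminescence from the luciferase reporter, measured 30 min after ONE-Glo reagent at room temperature, was the read-out. Beforehand, 2,000 cells per well were exposed for 16 hr at 37 °C to 5-fluorouridine together with compound or vehicle.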
Rango release inh: qHTS Assay for Inhibitors of RanGTP induced Rango (Ran-regulated importin-beta cargo) - Importin beta complex dissociation; Snurportin-1 (Homo sapiens) + GTP-binding nuclear protein Ran (Homo sapiens) + Importin …; Biochemical FRET Rango-importin beta, RanGTP-induced dissociation; Potency, µM (highest dose often 46.1 µM), without a hit: top-dose activity change, negative = inhibition; 0.071% of 340,000 active; AID 540253, 2011; calls by dose curve; further: % of control where 0% means no effect; nearly all actives have a fitted effect of over 45% in size
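Compounds preincubate 5 min with complex of recombinant Rango and importin beta in PBS with 1 mM DTT. Ran (0.6 uM) loaded with 2 mM GTP plus 0.2 uM RCC1 starts dissociation; FRET is recorded 45 min later.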
Tb PFK inh: qHTS Assay to Find Inhibitors of T. brucei phosphofructokinase | ATP-dependent 6-phosphofructokinase (Trypanosoma brucei brucei), O15648 | T. brucei PFK, ADP-Glo luminescence | Potency, µM (titrated, usually from 57.5 µM), inactives show top-dose activity, negative = inhibition, usual class: inhibitors | 0.17% of 330,000 active;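 further: 0% = uninhibited 1x PFK enzyme wells and -100% = no-enzyme wells; nearly all actives have a fitted effect of over 60% in size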
Target sequence (O15648 whole entry, looked up): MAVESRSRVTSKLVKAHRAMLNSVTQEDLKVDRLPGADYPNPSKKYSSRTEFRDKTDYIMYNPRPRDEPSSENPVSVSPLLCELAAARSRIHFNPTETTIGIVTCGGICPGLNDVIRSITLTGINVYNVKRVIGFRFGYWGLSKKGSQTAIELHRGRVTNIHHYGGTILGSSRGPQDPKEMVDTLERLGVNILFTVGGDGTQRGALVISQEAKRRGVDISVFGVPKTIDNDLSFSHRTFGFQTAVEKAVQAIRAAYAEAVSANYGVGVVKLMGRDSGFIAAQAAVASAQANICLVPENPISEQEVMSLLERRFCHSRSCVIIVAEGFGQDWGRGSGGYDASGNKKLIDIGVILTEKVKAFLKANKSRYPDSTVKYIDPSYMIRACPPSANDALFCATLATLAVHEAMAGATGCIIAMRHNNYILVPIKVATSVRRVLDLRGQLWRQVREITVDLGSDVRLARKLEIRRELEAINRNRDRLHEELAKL
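PFK 1.25 nM, F6P 0.5 mM, ATP 0.1 mM, 0.1 M TEA pH 8.0, 5 mM MgCl2, 0.01% Tween20, 0.1% BSA; 45 min RT. ADP-Glo readout. qHTS titration up to 57 uM; curves fitted, compounds curve-classed.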
Rango-impB inh: qHTS Assay for Inhibitors of Rango (Ran-regulated importin-beta cargo) - Importin beta complex formation | Importin subunit beta-1 (Homo sapiens), Q14974 | Potency, µM (top dose mostly 92.2 µM), for the others: top-dose inhibition of complex formation | 0.031% of 340,000 active | Rango CFP/YFP FRET sensor + importin beta, 45 min; calls by dose curve;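 further: 0% = DMSO wells and 100% = buffer wells lacking importin beta; nearly all actives have a fitted effect of over 15% in size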
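FRET biosensor (snurportin 1 IBB flanked by EYFP and cerulean), 50 nM, with compound 5 min, then 0.125 microM importin beta in PBS, 1 mM DTT, 0.02% Tween-20, 0.1% BSA. CFP/YFP ratio read after 45 min at room temperature; pre-read flags interference.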
PKM2 act: qHTS Assay for Activators of Human Muscle isoform 2 Pyruvate Kinase; Pyruvate kinase PKM (Homo sapiens), P14618; purified PKM2, Kinase-Glo ATP luminescence, activation; response scale: 0% is enzyme alone, no compound; Potency, µM (series often up to 57.5 µM), inactives show top-dose activation, most hits filed as activators; 0.34% of 260,000 active; AID 1631, 2009; further: on the % scale 0 is the no-effect control and ±100 the full control effect; nearly all actives have a fitted effect of over 55% in size
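Purified hPK-M2 (>95%) run at intermediate activity with 0.1 mM ADP and 0.5 mM PEP in 50 mM imidazole pH 7.2, KCl, MgCl2; 1 h room temperature. ATP formed read by Kinase-Glo luminescence; normalized to uninhibited and no-enzyme controls.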
Tb PGK inh: qHTS Assay to Find Inhibitors of Phosphoglycerate Kinase | PGK/GAPDH coupled, Kinase-Glo luminescence, 60 min | Phosphoglycerate kinase, glycosomal (Trypanosoma brucei brucei), P07378 | Potency, µM (series often up to 57.5 µM), for inactives: top-dose activity change, negative = inhibition, most hits filed as inhibitors | 0.043% of 380,000 active; further: on the % scale 0 is the no-effect control and ±100 the full control effect; nearly all actives have a fitted effect of over 60% in size
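Recombinant glycosomal PGK reaction used 1,3-bisphosphoglycerate generated in-well by GAPDH (100nM final) in 100mM TEA pH 7.6, 5mM MgCl2, 0.01% Tween-20. After 60 minutes at room temperature, ATP was read by Kinase-Glo Plus luminescence end-point.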
ELG1 Luc conf: HTS assay for small molecules that inhibit ELG1-dependent DNA repair in human embryonic kidney (HEK293T) cells expressing luciferase-tagged ELG1: Hit Confirmation. shares compounds with ELG1 repair inh. HEK293T ELG1-luciferase levels, luminescence; cells co-treated with 5-fluorouridine. Potency, µM (series often up to 46.1 µM), for inactives: top-dose activity change, negative = inhibition, hits mostly inhibitors. 68% of 670 active. AID 624248, 2012; further: on the % scale 0 is the no-effect control and ±100 the full control effect; nearly all actives have a fitted effect of over 55% in size
ELG1 MMS Luc: confirmation of human ELG1 repair inhibitors, MMS stimulated; HEK293T luciferase-tagged ELG1 level, MMS stimulated; 53% of 670 active; Potency, µM (highest dose often 46.1 µM), for inactives: top-dose activity change, negative = inhibition, most hits filed as inhibitors; shares compounds with ELG1 repair inh; further: on the % scale 0 is the no-effect control and ±100 the full control effect; nearly all actives have a fitted effect of over 60% in size
ELG1 5-FU: qHTS screen for small molecules that inhibit ELG1-dependent DNA repair: Hit Confirmation with 5FU Viability; Potency, µM (series often up to 46.1 µM), without a hit: at the highest dose activity change, negative = viability loss, hits mostly cytotoxic; cell viability with 5-FU, ELG1-dependent repair; 670 tested, under 10 active; shares compounds with ELG1 repair inh;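 further: ELG1-luc HEK293T cells cotreated with 5-fluorouridine at 10 µM final; viability measured 16 h after compound addition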
ELG1 MMS cell: qHTS screen for small molecules that inhibit ELG1-dependent DNA repair: Hit Confirmation with MMS Viability | shares compounds with ELG1 repair inh | Cell viability with MMS, ELG1-dependent DNA repair | Potency, µM (doses to about 46.1 µM), for the others: at the top dose activity change, negative = viability loss, actives largely listed as cytotoxic | 33% of 670 active | AID 624251, 2012;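 further: ELG1-luc HEK293T cells co-treated with 10 µM MMS; viability read 16 h after compound addition; on the % scale 0 is the no-effect control and ±100 the full control effect; nearly all actives have a fitted effect of over 60% in size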
Cell viab unstim: qHTS screen for small molecules that inhibit ELG1-dependent DNA repair: Hit Confirmation with Unstimulated Viability Assay | shares compounds with ELG1 repair inh | cell viability counter-screen, unstimulated, luminescence | Potency, µM (highest dose often 45.9 µM), for inactives: at the top dose activity change, negative = loss of viability, usual class: cytotoxic | 8% of 900 active;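 further: compound exposure lasted 16 hours before reading; on the % scale 0 is the no-effect control and ±100 the full control effect; nearly all actives have a fitted effect of over 55% in size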
An asterisk follows results filed as active; i = inactive; ? = inconclusive; / = no result given. A selection: hits, their analogues and other compounds. The true share with any hit is near 2.4%. Unless noted, the call rests on the fitted dose curve; in most records, active means well fitted curve in the direction sought with a large enough effect; inconclusive means small, poorly fitted or top-dose-only effect, or another doubt; inactive means no such curve, though single readings can be large; an effect the other way counts as inactive or inconclusive. Potency means the concentration at half of the fitted maximal effect.

SMILES | ELG1 repair inh | Rango release inh | Tb PFK inh | Rango-impB inh | PKM2 act | Tb PGK inh | ELG1 Luc conf | ELG1 MMS Luc | ELG1 5-FU | ELG1 MMS cell | Cell viab unstim
CCOC(=O)C1=C(CN2CCN(c3cc(C)ccc3C)CC2)NC(=O)NC1c1ccc(Cl)cc1 (stereo not drawn) | / | / | / | / | / | 9% | / | / | / | / | /
CC(C)(C)c1ccc(C(=O)NNc2ncccc2-n2cccc2)cc1 | 3.3µM* | 0% | 0% | 6% | 1% | -3% | 6% | 30% | -6% | -2% | -2%
Cc1ccccc1N1C(=O)c2ccccc2N2C(=O)c3ccccc3C12 (stereo not drawn) | ? | -1% | 4% | 1% | -2% | 3% | / | / | / | / | /
CCOc1ccc(S(=O)(=O)N(C)c2ccc(OCC(=O)NCC3CCCO3)cc2)cc1 (stereo not drawn) | -4% | -8% | -1% | ? | 3% | 3% | / | / | / | / | /
CC(C)n1nnnc1SCC(=O)N(C)C1CCS(=O)(=O)C1 (stereo not drawn) | 13% | 1% | 1% | -2% | / | -7% | / | / | / | / | /
CC1(C)Cc2nc3nc(SCC(=O)NCCc4ccccc4)n(-c4ccccc4)c(=O)c3cc2CO1 | 4.6µM* | 7% | -2% | 0% | -8% | 3% | ? | 26% | ? | 0% | ?
O=C(Nc1ccc(S(=O)(=O)N2CCOCC2)cc1)c1ccc(Cl)cc1Cl | 0% | -17% | -5% | ? | 1% | 6% | / | / | / | / | /

Screening data deposited in PubChem by National Center for Advancing Translational Sciences (NCATS).
